Measured values as given in PubChem BioAssay (EPA / NIEHS).
Inconclusive results are not listed. Calls of active or inactive are those of the source. The calls were made as follows, unless noted: active = hit-call score of the fitted dose curve at least 0.9, where 1 is the maximum; inconclusive = response in the unintended direction; inactive = score below 0.9.

What was measured:
[1] = TOX21_p53_BLA_p2_viability: Viability Assessment in the Tox21 HCT-116 p53 Agonism Beta-lactamase Assay, Phase 2 (AID 2283591);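 also: compound exposure lasted 16 h at 37 °C; actives lower the ATP signal meaning cytotoxicity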
Outline: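 Cytotoxicity readout: CellTiter-Glo ATP luminescence, 30 min at room temperature, after the beta-lactamase read. Cells were HCT116 exposed 16 h at 37C to compounds pin-transferred at 217-fold dilution from DMSO stocks.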

[2] = target: Cellular tumor antigen p53 (Homo sapiens) (UniProt P04637); test: TOX21_p53_BLA_p2_ratio: Tox21 HCT-116 p53 Agonism Beta-lactamase Assay, Ratio, Phase 2 (AID 2283592)
Sequence of Cellular tumor antigen p53 (Homo sapiens) (P04637 whole entry, looked up): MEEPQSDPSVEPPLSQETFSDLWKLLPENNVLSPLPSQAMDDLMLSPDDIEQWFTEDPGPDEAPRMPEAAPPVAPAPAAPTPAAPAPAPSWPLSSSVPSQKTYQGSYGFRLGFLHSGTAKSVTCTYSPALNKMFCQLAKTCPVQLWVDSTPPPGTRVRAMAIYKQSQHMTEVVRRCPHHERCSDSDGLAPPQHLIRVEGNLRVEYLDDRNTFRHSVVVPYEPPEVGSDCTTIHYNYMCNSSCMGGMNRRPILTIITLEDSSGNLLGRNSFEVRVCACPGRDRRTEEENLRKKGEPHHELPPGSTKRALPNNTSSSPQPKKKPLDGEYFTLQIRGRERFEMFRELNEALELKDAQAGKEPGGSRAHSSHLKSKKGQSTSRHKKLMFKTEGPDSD
Outline: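 Read-out is the blue/green (460/530 nm, 405 nm excitation) ratio after 2 h CCF4-AM loading, fitted as gain versus DMSO. Compounds, pinned at 217-fold dilution from DMSO stocks, stayed 16 h on HCT-116 beta-lactamase reporter cells seeded 5 h earlier.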

[3] = TOX21_p53_BLA_p3_viability: Viability Assessment in the Tox21 HCT-116 p53 Agonism Beta-lactamase Assay, Phase 3 (AID 2283593);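 also: cells exposed to compound for 16 h before reading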
Outline: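 Cellular ATP was quantified by CellTiter-Glo luminescence, read after 30 min at room temperature. Beforehand, HCT116 cells (4000/well) received compound 5 h post-seeding, 217-fold diluted from DMSO, then incubated 16 h at 37C.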

[4] = target: Cellular tumor antigen p53 (Homo sapiens) (UniProt P04637); test: TOX21_p53_BLA_p3_ratio: Tox21 HCT-116 p53 Agonism Beta-lactamase Assay, Ratio, Phase 3 (AID 2283596)
Outline: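 Cells were seeded at 4000/well, rested 5 h at 37C, then dosed with DMSO compound solutions (217-fold dilution) for 16 h. CCF4-AM substrate was loaded for 2 h at room temperature, and the 460/530 nm emission ratio was fitted for gain of signal versus DMSO.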

[5] = TOX21_p53_BLA_p4_viability: Viability Assessment in the Tox21 HCT-116 p53 Agonism Beta-lactamase Assay, Phase 4 (AID 2283597);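 also: hits lower the luminescence signal meaning cytotoxicity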
Outline: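 Cytotoxicity as reduced cellular ATP (CellTiter-Glo luminescence, 30 min room temperature), measured in the same wells following the CCF4 FRET p53 reading. Human HCT-116 cells received compounds in DMSO (217-fold dilution) for 16 h.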

[6] = TOX21_p53_BLA_p5_viability: Viability Assessment in the Tox21 HCT-116 p53 Agonism Beta-lactamase Assay, Phase 5 (AID 2283600)
Outline: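 Viability came from CellTiter-Glo ATP luminescence, read after 30 min at room temperature. Before this, HCT-116 p53-bla cells (4000/well) had 16 hours of compound exposure at 37C, with DMSO stocks diluted 217-fold on transfer.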

[7] = target: Cellular tumor antigen p53 (Homo sapiens) (UniProt P04637); test: TOX21_p53_BLA_p4_ratio: Tox21 HCT-116 p53 Agonism Beta-lactamase Assay, Ratio, Phase 4 (AID 2283601)
Outline: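 Signal is the blue/green (460nm/530nm) ratio of cleaved versus uncleaved CCF4-AM substrate, read after 2 h substrate loading. Cells were HCT116 carrying the p53-responsive beta-lactamase reporter, dosed 16 h at 37C, 5% CO2; CellTiter-Glo measured in parallel.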

[8] = CCTE_Harrill_HTTr_Viability_MCF7: CCTE's 6-hour Cell Viability Assessment for the High-Throughput Transcriptomics (HTTr) Platform, in MCF-7 cells cultured in DMEM + 10% fetal bovine serum, Harrill Lab (AID 2284010; active = hit-call score of the fitted dose curve at least 0.9, where 1 is the maximum; inactive = score below 0.9)
Outline: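 Read-out is propidium iodide gain of signal by high-content imaging, reflecting membrane integrity loss. Measurements are taken 6 h after dosing, eight concentrations per chemical, with DMSO serving as baseline for bidirectional curve fitting.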

[9] = CCTE_Harrill_HTTr_Apoptosis_MCF7: CCTE's 6-hour Apoptosis Assessment for the High-Throughput Transcriptomics (HTTr) Platform, in MCF-7 cells cultured in DMEM + 10% fetal bovine serum, Harrill Lab (AID 2284011; active = hit-call score of the fitted dose curve at least 0.9, where 1 is the maximum; inactive = score below 0.9)
Outline: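 High-content imaging of CellEvent Caspase 3/7 Green signal follows a six-hour exposure, with eight concentrations per chemical. MCF-7 cells grown in DMEM plus 10% fetal bovine serum; activity fitted in both directions against DMSO.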

[10] = CCTE_Harrill_HTTr_CellCount_MCF7: CCTE's Cell Proliferation Assessment for the High-Throughput Transcriptomics (HTTr) Platform, Harrill Lab (AID 2284012);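 also: cells exposed to compound for six hours; intended direction is loss of nuclei count meaning fewer cells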
Outline: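 Cell count served as viability reporter: loss of Hoechst-stained nuclei, counted by high content imaging, marks decreased growth or survival. Exposure was 6 h in MCF-7 cells across eight concentrations, with DMSO as baseline.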

[11] = target: Cellular tumor antigen p53 (Homo sapiens) (UniProt P04637); test: TOX21_p53_BLA_p5_ratio: Tox21 HCT-116 p53 Agonism Beta-lactamase Assay, Ratio, Phase 5 (AID 2283599)
Outline: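 Beta-lactamase reporter ratio (blue 460 nm over green 530 nm, 405 nm excitation) after 2 h CCF4-AM loading, in HCT-116 cells exposed 16 h at 37 C to compounds pinned at 217-fold dilution. Increases relative to DMSO baseline scored.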

Measured: AC50

CC(C(=O)O)c1ccc(-c2ccccc2)c(F)c1 (stereo not given)
inactive: [1] | [2] | [3] | [4] | [5] | [6] | [7] | [8] | [9] | [10]

CC(O)C(CO)C(C)O (stereo not given)
inactive: [1] | [2] | [3] | [4] | [5] | [6] | [7]

CCN(CC)c1ccc2c(-c3ccc(S(=O)(=O)O)cc3S(=O)(=O)[O-])c3ccc(=[N+](CC)CC)cc-3oc2c1
inactive: [1] | [2] | [3] | [4] | [5] | [6] | [7]

Cc1nc2ccccn2c(=O)c1CCN1CCC(C(=O)c2ccc(F)cc2)CC1
inactive: [1] | [2] | [3] | [4] | [5] | [6] | [7]

CC(Cl)=CCCl
inactive: [1] | [2] | [3] | [4] | [5] | [7]

CC(C)(C(=O)O)c1ccc(C(O)CCCN2CCC(C(O)(c3ccccc3)c3ccccc3)CC2)cc1 (stereo not given)
inactive: [1] | [2] | [3] | [4] | [5] | [6] | [7]

OCCSc1ccccc1
inactive: [1] | [2] | [3] | [4] | [5] | [7]

O=C1Nc2ccccc2C1=O
inactive: [1] | [2] | [3] | [4] | [11] | [6]

COC(=O)[C@H]1[C@H]2C[C@H]3c4[nH]c5ccccc5c4CCN3C[C@H]2CC[C@@H]1O
inactive: [1] | [2] | [3] | [4] | [11]

C=CC(C)(O)CC/C=C(\C)CCC=C(C)C (stereo not given)
inactive: [1] | [2] | [3] | [4] | [11] | [6] | [7]

CC(C)(c1ccc(Oc2ccc3c(c2)C(=O)OC3=O)cc1)c1ccc(Oc2ccc3c(c2)C(=O)OC3=O)cc1
inactive: [1] | [2] | [3] | [4] | [11]

CCc1nnc(NS(=O)(=O)c2ccc(N)cc2)s1
inactive: [1] | [2] | [3] | [4] | [11] | [6]

C=Cc1ccc(S(=O)(=O)O)cc1
inactive: [1] | [2] | [3] | [4] | [11] | [6] | [7]

CC1=C(/C=C/C(C)=C/C=C/C(C)=C/C=O)C(C)(C)CCC1
inactive: [2]
active: [1] 28.7 µM | [3] 36.6 µM | [4] 66.6 µM | [11] 49.1 µM | [6] 34.9 µM | [7] 85.6 µM

C=C1[C@@H]2CC[C@@H](C2)C1(C)C
inactive: [1] | [2] | [3] | [4] | [11] | [6] | [7]
